The list is not random: actives were taken first. Their share in the collection is about 12%.
SARS PLP yeast: qHTS of Yeast-based Assay for SARS-CoV PLP. S. cerevisiae expressing SARS-CoV PLpro, growth rescue. Potency, µM (series often up to 32.9 µM), inactives show at the highest dose activity, positive = growth rescue, hits mostly activators. AID 485353, 2010. 330,000 tested, 0.19% active; also: potency is read from the fitted curve at half-maximal effect; 0% is about no effect; nearly all actives have a fitted effect of over 55% in size
Cycloheximide cs: Cycloheximide Counterscreen for Small Molecule Inhibitors of Shiga Toxin; AID 2314, 2010; cell reporter, cycloheximide protein synthesis inhibition counterscreen; max response, %; 300,000 tested, 12% active; in the data active = max response mostly above about 13%, no sharp cut-off; inactive = mostly below about 14%; also: read at 38.3 µM for the half of the compounds with a filed dose; 0% is about no effect
Shiga toxin inh: A qHTS for Small Molecule Inhibitors of Shiga Toxin; AID 2315, 2010; 290,000 tested, 9.2% active; Vero cells, Shiga toxin protein synthesis inhibition reporter; inhibition, % at 38.7 µM; in the data active = inhibition mostly above about 28%, no sharp cut-off; inactive = mostly below about 43%; also: 0% is about no effect
NS1 inh: qHTS Assay for Inhibitors of Influenza NS1 Protein Function. AID 2326, 2010. 270,000 tested, 0.4% active. Potency, µM (doses to about 46.1 µM), inactives show at the highest dose activity, positive = more growth; also: potency is read from the fitted curve at half-maximal effect; actives are rising curves; nearly all actives have a fitted effect of over 50% in size
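Growth recovery, yeast-based: influenza A NS1 expressed in S. cerevisiae causes slow growth, and suppressors are detected by OD600. The parent strain without NS1 is used as positive control.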
* = called active by the depositor; ? = inconclusive; . = no result shown; + = active, no number; ! = not confirmed by another sample. Unless noted, calls follow the shape of the full dose curve.

SMILES	SARS PLP yeast	Cycloheximide cs	Shiga toxin inh	NS1 inh
O=C(CN1CCC(Cc2ccccc2)CC1)N1CCc2ccccc2C1	-2%	-2	-10	7%
Fc1cccc(/C=N/Nc2ccc(Cl)nn2)c1	-1%	41*	47	1%
COc1cccc(N=Nc2ccc3ccccc3c2O)c1	2%	40*	58*	-1%
O=C(Nc1ccc(N2CCOCC2)c([N+](=O)[O-])c1)c1ccco1	0%	20*	70*	-10%
CC[C@H]1CN(C)[C@H]2Cc3c([nH]c4ccccc34)C(=O)C[C@H]1[C@H]2C(=O)OC	.	.	.	13%
Cc1ccoc1C(=O)NCCNc1ccc(Cl)cc1[N+](=O)[O-]	-45%	14*	27	-44%
COc1cc(/C=N/NC(=Nc2ccc(C)cc2)c2nc3ccccc3s2)ccc1O	-4%	42*	100*	-5%
Cc1ccc(NC(=O)CSc2nnc(Cc3csc(C)n3)o2)c(C)c1	-6%	.	.	.
CC(C)(O)c1[nH]c2ccc(C(F)(F)F)cc2c1C(C)(C)O	-10%	7.9*	20	-24%
Cc1ccc(NC(=O)NCc2nc3ccccc3n2C)cc1	2%	6	2	-5%
Cc1csc(SCc2nnc(-c3ccccc3Br)o2)n1	2%	48*	78*	-19%
CCOC(=O)Nc1ccc(S(=O)(=O)Nn2cnnc2)cc1	22µM*	6	7	?
Cc1ccc(OCc2cc(C(=O)N(C)CC3CCOCC3)no2)cc1C	-8%	77*	133*	-3%
Cc1cccc(Cc2nnc(CCC(=O)NCc3ccncc3C)o2)c1	0%	31*	35	0%
O=C(Nc1ccc2oc(-c3ccncc3)nc2c1)c1c(F)c(F)c(F)c(F)c1F	0%	1	-6	7%
Cc1ccc(C(=O)Nc2ncccc2O)cc1S(=O)(=O)N1CCCCC1	8%	.	.	.
Cc1c(Cl)cccc1NC(=S)NCc1ccccc1Cl	-19%	8	-12	-10%
O=C(CCN1C(=O)C2C3C=CC(C3)C2C1=O)Nc1ccccc1 (centres undefined)	0%	-1	4	-2%
CC(C)c1ccc(/C=C/C(=O)NC2CCCCC2)cc1	-5%	13	14	9%
CC(NCC(O)COC1CCC(C(C)(C)C)CC1)c1ccccc1 (centres undefined)	-23%	-9	-9	.
Cn1c(SCc2ccc(F)cc2)nnc1-c1ccccn1	0%	39*	116*	-15%
COc1cc2nc(Nc3cccc(F)c3)nc(N)c2cc1OC	-1%	14	24	-1%
Cc1cnc(NC(=O)c2cccc(S(=O)(=O)N3CCOCC3)c2)s1	7%	.	.	.
Cc1cc(C)c2c(N)c(C(=O)C(C)(C)C)sc2n1	0%	-1	-12	6%
O=C(Nc1ccc(F)cc1)OCCN1CCN(Cc2ccccc2)CCC1=O	1%	11*!	22	-29%
SMILES	SARS PLP yeast	Cycloheximide cs	Shiga toxin inh	NS1 inh
Nc1nc2ccccc2nc1N	2%	14*	28*	6%
O=C(/C=C/c1ccc2ccccc2n1)N1CCN(S(=O)(=O)c2ccccc2F)CC1	0%	-1	-5	5%
Cc1ccc(C(=O)C(NC(=O)c2ccco2)Nc2sc3c(c2C(N)=O)CCCC3)cc1 (centres undefined)	1%	13*	+	7%
O=C(NCCN1CCOCC1)c1ccc(Cl)cc1	1%	9	53	7%
O=C(NCCC1=CCCCC1)c1ccc(Cl)c(S(=O)(=O)N2CCCCC2)c1	-6%	30	50	-59%
CCC(c1nnnn1CC1CCCO1)N(CCN1CCOCC1)Cc1cc2cc(C)ccc2[nH]c1=O (centres undefined)	1%	5	14	2.2µM*
COc1ccc(C2=NOC(C(=O)Nc3ccc4c(c3)OCO4)C2)cc1 (centres undefined)	-1%	2	6	4%
C/C=C/c1ccc(OCCOc2cccc3cccnc23)c(OC)c1	-25%	22*	36	-7%
O=C(Nc1ccc2c(c1)OCCO2)C(=O)NC1CC1	0%	29*	80*	0%
CCc1ccc(NC(=O)CCc2ccc(CC)o2)cc1	-11%	14*	.	-44%
COc1ccc(C)cc1NC(=O)NCc1ccccc1F	-1%	13	7	-3%
C#CCNC(=O)C1=C[C@H](c2ccc(C(F)(F)F)cc2)C[C@H](OCCCCO)O1	-3%	8.6*	42	-1%
O=C(CCC(=O)c1ccc(F)cc1)NCc1ccccc1C(F)(F)F	3%	13	13	-6%
O=C(COC(=O)c1cncc(Br)c1)NCc1cccs1	0%	.	.	.
CCOC(=O)C(C)Sc1nnc(-c2c[nH]c3ccccc23)n1C (centres undefined)	-6%	11	10	-20%
COc1ccc(/C=C(/NC(=O)c2ccco2)C(=O)N2CCCC2=O)cc1	0%	-1	-6	.

From PubChem
